From PubChem BioAssay AID2314 (National Center for Advancing Translational Sciences (NCATS), 2010)
Hit rate of the full screen: of about 300,000 compounds, about 37,000 (12%) were called active. The entries come from a sample that favours actives as a whole. A number with no mark means an inactive call. Rule as the data show it: active = max response mostly above about 13% (no sharp cut-off); inactive = mostly below about 14%.

Experiment: Cycloheximide Counterscreen for Small Molecule Inhibitors of Shiga Toxin; also: read at 38.3 µM for the half of the compounds with a filed dose; 0% is about no effect
Settings: cell reporter, cycloheximide protein synthesis inhibition counterscreen; stronger effect = higher value

| SMILES | max response |
| --- | --- |
| CCOC(=O)C1(CCOc2ccccc2)CCN(C(=O)c2cncs2)CC1 | 1.41% |
| COc1cc(CNc2ncn[nH]2)ccc1OCc1ccccc1C | 36.9% (active) |
| COc1cc2ccccc2cc1C(=O)Nc1ccc(NC(=O)c2cccs2)cc1 | -2.59% |
| COc1ccc(-c2cc3nc(C)c(CCC(=O)NC(C)CCc4ccco4)c(C)n3n2)c(OC)c1 (stereo not given) | 8.95% |
| COc1cccc(CNC(=O)CCC2CCCN(Cc3ccc(OC(F)F)cc3)C2)c1 (stereo not given) | -2.71% |
| Cc1ccc(NC(=O)CN2CCC3(O)CCCCC3C2c2ccc3c(c2)OCO3)c(C)c1 (stereo not given) | -2.23% |
| O=C(Nc1ccc(Cl)cc1)Nc1ccc(Oc2cccnc2)nc1 | 46.4% (active) |
| O=C(C1=C(O)C(=O)N(c2ncccn2)C1c1cccs1)c1ccco1 (stereo not given) | 0.951% |
| CCc1nc(SCC(=O)NNC(=O)c2ccc(C)cc2)c2ccccc2n1 | -3.44% |
| O=C1CSC(=S)N1/N=C/c1ccc(O)c([N+](=O)[O-])c1 | 2.96% |
| C/C(=N\Nc1ncc(Cl)cc1Cl)c1cccs1 | 45.9% (active) |
| CN(C)c1ccc(NC(=O)CN2C3CCCC2CC(NC(=O)c2ccccc2)C3)cc1 (stereo not given) | -6.36% |
| COc1ccc(CN2CCN(Cc3ccc(OC)c(OC)c3OC)CC2)cc1 | -4.12% |
| CCc1nnc(NC(=O)Cc2cccs2)s1 | 1.7% |
| CCn1cc(CCC(=O)NCc2ccc(F)cc2)c2ccccc21 | 5.51% |
| CC(Sc1nc(-c2ccccc2)cc(C(F)(F)F)n1)C(=O)Nc1ccc2c(c1)OCO2 (stereo not given) | -1.84% |
| COc1ccc(NC(=O)c2cccc(NC(=O)c3ccco3)c2)c(OC)c1 | -3.4% |
| Cc1onc(-c2ccc(Cl)cc2)c1-c1ccnn1S(=O)(=O)c1ccc(Cl)cc1 | 9.73% |
| CC(C)N(C(=O)Cn1cc(S(=O)(=O)CC(=O)N2CCOCC2)c2ccccc21)C(C)C | 2.9% |
| O=C(COc1ccc(S(=O)(=O)N2CCOCC2)cc1Cl)N1CCOCC1 | -5.7% |
| Cc1ccc(F)c(NC(=O)CCc2ccccc2)c1 | 33% (active) |
| COC(=O)c1ccccc1Sc1c(/C=N/OCc2ccc(Cl)cc2)c(C(F)(F)F)nn1C | 3.42% |
| O=C(Nc1cccc(-c2nnc(-c3ccccc3)o2)c1)C1CCCO1 (stereo not given) | 37.3% (active) |
| N#C/C(=C\c1ccccc1C(F)(F)F)C(=O)Nc1ccccc1F | -2.94% |

| SMILES | max response |
| --- | --- |
| C=CCNC(=S)N/N=C/c1ccc(OCc2ccccc2)cc1 | -1.7% |
| Cc1oc2c(F)c(F)c(F)c(F)c2c1S(=O)(=O)Nc1cccc(C(F)(F)F)c1 | 2.32% |
| Cc1ccc(S(=O)Cc2ccc(C(=O)N3CCN(C4CCCCC4)CC3)o2)cc1 (stereo not given) | 0.779% |
| Cn1sc(NC(=O)c2ccccc2)nc1=O | 9.66% |
| CN(CC(=O)NC1CCCCC1)S(=O)(=O)c1ccc(Br)s1 | 6.95% |
| O=C(CCCOc1ccccc1)NCc1ccco1 | 8.48% |
| CC1(C)CC(CNCCC(c2ccc(F)cc2)c2ccco2)CCO1 (stereo not given) | 0.614% |
| CCS(=O)(=O)n1nc(-c2ccccc2)nc1SCc1ccccc1 | 62.5% (active) |
| Cc1cc(C)c(C(=O)CSc2nc(C)cc(=O)[nH]2)c(C)c1 | 6.02% |
| Cc1cc(C(=O)NCCc2ccc(Cl)cc2)c(C)o1 | 49.4% (active) |
| CCCc1c(C(=O)N/N=C(\C)CCc2ccc(OC)cc2)nnn1-c1nonc1N | 11% |
| COc1cc(OC)cc(-c2nc(=S)n3ccsc3n2)c1 | -1.36% |
| O=C(Nc1ccc2oc(-c3ccc4ccccc4c3)nc2c1)c1cccs1 | 42.5% (active) |
| CC(=O)Nc1ccccc1C(=O)C(=O)Nc1ccc(F)cc1 | 11.7% |
| CN(CC(=O)N1CCN(c2ccccc2)CC1)S(=O)(=O)c1cccs1 | 29% (active) |
| Cc1ccc(C(=O)NCCNC(=O)c2ccccc2)cc1 | 2.82% |
| CC(=O)Oc1ccc(NC(=O)CCC2CCCCC2)c(C(=O)O)c1 | -3.07% |
| CC(=O)c1ccc(S(=O)(=O)N2CCC3(CC2)OCCO3)cc1 | -6.29% |
| O=C(NCCCN1CCCCC1)C1CC(=O)N(CCc2ccccc2)C1 (stereo not given) | 3.29% |
| COCCN(Cc1cc2cc3c(cc2nc1Cl)OCO3)C(=O)c1cccc(C)c1 | 5.64% |
| O=C(O)CCCN1C(=O)C2C3c4ccccc4C(c4ccccc43)[C@@H]2C1=O (stereo not given in full) | -1.2% |
| Cc1ccc(-c2cc(C(=O)Nc3nn[nH]n3)c3ccccc3n2)c(C)c1 | -3.28% |
| Cc1cc(C)n(-c2nnc(N3CCN(c4ccccc4)CC3)nn2)n1 | 22.1% (active) |
| COc1ccc(-c2nn(-c3ccccc3)cc2/C=N/Nc2ccccn2)cc1OC | 14.8% (active) |

| SMILES | max response |
| --- | --- |
| Cc1ccccc1N1C(=O)C(Oc2ccc(Cl)cc2)C1CNCC1CCCO1 (stereo not given) | 0.428% |
| Cc1ccc2nc(-c3ccc(NC(=O)c4cccnc4)cc3)oc2c1 | 49.6% (active) |
| CCc1ccc(Nc2ncc3c(n2)CC(c2ccco2)CC3=O)cc1 (stereo not given) | 26.7% (active) |
| O=C(Nc1nccs1)c1cc(S(=O)(=O)N2CCOCC2)c(Cl)cc1Cl | -3.9% |
| O=C(Cn1cc(C(=O)c2cccs2)c2ccccc21)NCc1cccs1 | 39% (active) |
| Cc1ccc(NC(=O)c2oc3ccccc3c2C)c([N+](=O)[O-])c1 | 29.7% (active) |
| COc1ccc(OC)c(CNC(=O)CCc2nc(-c3cccs3)no2)c1 | -2.6% |
| Cc1cn(C2OC[C@@H](O)[C@@H]2CO)c(=O)[nH]c1=O (stereo not given in full) | -1.7% |
| Cc1ccc(S(=O)(=O)CCC(=O)OCc2ccccc2)cc1 | 0.648% |
| CCCCN(CC)C(=O)c1ccccc1Oc1ccccc1 | -1.52% |
| COCCn1c(N)c(NCc2ccccc2)c(=O)[nH]c1=O | -1.16% |
| CCOc1ccc(N(CC(=O)Nc2cccc(OC)c2)S(C)(=O)=O)cc1 | 27.2% (active) |
| CCc1nnc(NC(=O)CCCSc2nc3ccccc3[nH]2)s1 | -1.42% |
| CC(C)c1ccc(NC(=O)[C@@H](NC(=O)N2CC(=O)Nc3ccccc32)C(C)C)cc1 | 1.52% |
| CC1CCN(C(=S)NC(=O)c2ccccc2Br)CC1 | 3.84% |
| CN(C)C(=O)c1ccc2c(c1)C1C3CCC(C3)C1C(c1ccccc1)N2 (stereo not given) | -4.56% |
| O=C(COc1ccc(Cl)cc1)NCCC1=CCCCC1 | -4.36% |
| O=C(O)c1cc(S(=O)(=O)N(Cc2ccccc2)c2ccccc2)ccc1Cl | -0.844% |
| COc1ccc(-c2csc(Nc3ccccn3)n2)cc1 | 40.4% (active) |
| CN(CC#CCC(c1ccccc1)c1ccccc1)C(C)(C)C | -2.81% |
| CC(=O)Nc1c2c(nn1-c1ccc(C)cc1C)CS(=O)C2 (stereo not given) | -1.87% |
| CC(OC(=O)CN1C(=O)COc2ccccc21)C(=O)NCc1ccc(F)cc1 (stereo not given) | -2.2% |
| CCCCOc1ccc(C(=O)NCc2ccncc2)cc1 | 4.92% |
| COc1ccc(/C=C/CN2CCCC(C(=O)c3cc(F)ccc3F)C2)cc1 (stereo not given) | 4.59% |

| SMILES | max response |
| --- | --- |
| CC(=O)N1CCN(CC(=O)Nc2ccc(SC(F)F)cc2)CC1 | -7.31% |
| COc1ccc(Nc2ncnc3sc(-c4ccccc4)cc23)c(OC)c1 | 7.7% |
| Cc1c(C)n(Cc2ccc(Cl)cc2)c2ccc(C(=O)NCCCN3CCOCC3)cc12 | -6.61% |
| COc1cc(C(=O)NCCOC(=O)c2cccc(N(C)C)c2)cc(OC)c1OC | -1.25% |
| CNS(=O)(=O)c1ccc(NC(=O)Nc2ccc3c(c2)OCO3)cc1 | 46.9% (active) |
| CCn1ccnc1CN(C)C(=O)c1cc(COc2ccc(-n3cncn3)cc2)on1 | -1.13% |
| CC[C@@H](C)[C@H](NC(=O)CCc1c(C)c2cc3c4c(oc3c(C)c2oc1=O)CCCC4)C(=O)O | 9.7% |
| Clc1ccc(C2[C@H]3CN(CC4CCCCC4)[C@H](c4ccccc4)C34CC2(c2cccnc2)C4)cn1 (stereo not given in full) | -6.35% |
| CC(=O)c1c(C)oc2ccc(NS(=O)(=O)c3ccc(C(=O)O)cc3)cc12 | -0.66% |
| Cc1nnc(SCC(=O)N2CCc3ccccc32)n1-c1ccccc1 | -1.58% |
| O=C(OCC#CCSc1nnc(-c2ccncc2)o1)c1sc2ccccc2c1Cl | -4.75% |
| O=C(Cn1c(=S)nc2ccccn21)N1CCc2ccccc2C1 | 22.4% (active) |
| CC(C)(C)NC(=O)Cn1nnc(-c2ccccc2Cl)n1 | 53.5% (active) |
| Cc1ccc(S(=O)(=O)N(CC(O)CN2CCCCC2)c2cccc([N+](=O)[O-])c2)cc1 (stereo not given) | -3.71% |
| COc1ccccc1N1CCN(C(=O)c2ccc(Cl)c(S(=O)(=O)N3CCCC3)c2)CC1 | 1.2% |
| CSc1ccc(NC(=O)/C=C/C(=O)O)cc1 | 6.1% |
| O=C(NCCCn1ccnc1)c1cc(Br)c(Br)s1 | -0.73% |
| CS(=O)(=O)n1nc(-c2ccccc2)nc1NCc1ccco1 | 13.9% |
| Cc1ccc(NC(=S)N(CCN2CCCCC2)Cc2ccco2)cc1C | 6.6% |
| Cc1ccc(NC(=S)NC(=O)/C=C/c2ccc(Cl)cc2)cc1 | 8.42% |
| O=C(Nc1cccc(CCc2ccccn2)c1)c1ccc(Cl)cc1 | 11% |
| COc1cccc(Oc2ccc(N)cc2)c1 | 19.4% (active) |
| C/C(CCC(=O)OC[C@H]1O[C@H](C#Cc2ccccc2)C=C[C@@H]1Oc1ccc(C)cc1)=N\OC[C@@H](O)[C@H]1O[C@@H]2OC(C)(C)O[C@@H]2[C@H]1O | 1.29% |
